# In all, about 13,000 compounds went through this assay and about 3,200 (25%) showed an effect of 50% or more. This is one part of the list.
# Test system: P. falciparum stage V gametocytes
# Set-up: BacTiter-Glo ATP luminescence viability of purified stage V gametocytes in 384-well plates, per cent inhibition versus DMSO
# Details: 48 h, 5 µM; inhibitor
row,Structure (SMILES),% Inhibition [%]
1,Clc1cc(Br)ccc1-c1ccc(CNCC2CCNCC2)o1 [TCMDC-124617],29.69
2,COc1cc(/C=C/C(=O)NCC(CCNc2cc(=O)c3ccccc3[nH]2)NCc2cc(Br)cc(Br)c2)cc(OC)c1 (stereo not drawn) [TCMDC-140217],-26.95
3,CC(C)Oc1cc2c(cc1NS(=O)(=O)c1ccc(-c3ccc(Cl)cc3)cc1)CCN(C)CC2 [TCMDC-141459],21.1
4,CN(C)CCNC(=O)c1cccc(-c2cnc3ccc(NCc4ccc(Cl)c(Cl)c4)nn23)c1 [TCMDC-136677],49.91
5,Oc1ccc2nc(N3CCNCC3)nc(NCCCc3ccccc3)c2c1 [TCMDC-138362],-3.438
6,Cc1cc(-c2ccc(NC(=O)Nc3ccc4nccc(N5CCN(C)CC5)c4c3)cc2C)cc(C)n1 [TCMDC-139355],10.84
7,Cc1ccccc1NC(=S)NC1CCN(CCCCCNC(=O)/C=C/c2ccc(Cl)c(Cl)c2)CC1 [TCMDC-135897],97.66
8,c1cc(C2=N[C@H]3CCCC[C@@H]3N2)ccc1OCCCOc1ccc(C2=N[C@@H]3CCCC[C@H]3N2)cc1 [TCMDC-137803],109.5
9,Cc1nnsc1C(=O)Nc1cccc(-c2ccc(-c3nc4ccccc4[nH]3)s2)c1 [TCMDC-137079],9.217
10,CC1(C)N=C(N)N=C(N)N1OCc1cccc(C#N)c1 [TCMDC-124037],-12.77
11,CC(C)c1ccc(NC(=O)c2cccc(CN3CCCN(Cc4cccc(O)c4)CC3)c2)cc1 [TCMDC-135976],-1.635
12,CC1(C)NC(N)=NC(=N)N1OCc1ccc(-c2ccccc2)cc1 [TCMDC-131591],-7.815
13,Cc1ccn2cc(-c3ccc(NC(=O)c4ccc(Br)o4)cc3)nc2c1 [TCMDC-124517],106.8
14,Cc1cccc2[nH]c(-c3ccc(-c4cccc(CNCCN(C)C)c4)cc3)nc12 [TCMDC-132682],17.36
15,CC(Oc1c(C2CCN(CCCCNC(=O)c3ccc(-c4ccc(Cl)cc4)cc3)CC2)ccc2c1CCCC2)C(N)=O (stereo not drawn) [TCMDC-134653],65.96
16,Cc1cc2nc(-c3ccc(SCC(=O)Nc4ccc5c(c4)OCCO5)nc3)[nH]c2cc1C [TCMDC-125353],21.88
17,COc1ccc(-c2cc(C(=O)N[C@@H](Cc3ccccc3)C(=O)NCCN3CCCCC3)ccc2O)cc1 [TCMDC-140804],32.57
18,O=C(N[C@H]1CCN(Cc2ccc(OC3CCN(Cc4ccccc4)CC3)cc2)C1)c1ccc(Cl)c(Cl)c1 [TCMDC-140265],57.35
19,CC(=O)Nc1ncc(C(=O)Nc2cccc(-c3ccc(-c4nc5ccc(F)cc5[nH]4)cc3)c2)s1 [TCMDC-136916],-12.2
20,COc1cc(Cc2cnc(N)nc2N)cc(OCc2cccc(C(=O)O)c2)c1OC [TCMDC-137888],-0.7108
21,CC(C)C[C@H](NC(=O)c1cc2ccccc2s1)C(=O)N[C@H]1CCN(Cc2ccc(I)c(OCCN3CCCC3)c2)C1 [TCMDC-140287],56
22,CC(C)(CNC(=O)/C=C/c1ccc(C(F)(F)F)cc1)CNc1cc(=O)c2ccccc2[nH]1 [TCMDC-139403],-57.07
23,CCNc1cc(C(=O)N[C@@H](Cc2ccccc2)[C@H](O)CNC2(Cc3cccc(Cl)c3)CCC2)cc(N2CCCCS2(=O)=O)c1 [TCMDC-135383],17.64
24,CC(=O)c1ccc(NC(=O)Nc2ccc3nccc(N4CCN(C)CC4)c3c2)cc1 [TCMDC-139331],-18.7

row,Structure (SMILES),% Inhibition [%]
1,O=S(=O)(c1cccc(F)c1)c1ccc(Nc2ncnc3cc(Br)sc23)cc1Cl [TCMDC-135626],18.51
2,CC(CCCCC(=O)Nc1ccc(CC(C)NCCc2cccc(Cl)c2)cc1)NCCc1cccc(Cl)c1 (stereo not drawn) [TCMDC-139799],105.4
3,CC(C)NC(C)(C)CN(Cc1ccc(-c2ccc(C(F)(F)F)cc2)cc1)C(=O)Cn1c(CCc2cccc(F)c2F)nc(=O)c2ccccc21 [TCMDC-141084],71.8
4,Cc1nnc(NC(=O)c2cn(-c3ccccc3)nc2-c2ccccc2C)o1 [TCMDC-125040],22.18
5,CC(Cc1ccc(CSC(C)C)cc1)NCC(O)c1cccc(Cl)c1 (stereo not drawn) [TCMDC-131525],23.17
6,O=C(c1ccccc1F)N(Cc1ccc(Cl)cc1)c1ccccn1 [TCMDC-124909],-19.06
7,COc1ccc(Nc2ncc(OC)c(Nc3ccccc3C(N)=O)n2)cc1N1CCN(C)CC1 [TCMDC-134149],9.949
8,CC(C)C[C@H](NC(=O)c1cc2ccccc2s1)C(=O)N[C@H]1CCN(Cc2ccc(OC[C@@H]3CCCN3C)c3ccccc23)C1 [TCMDC-140290],74.51
9,CCC[C@@H]1CCN[C@H]([C@H](O)c2ccnc3ccc(OC)cc23)C1 [TCMDC-138233],-1.678
10,COc1ccc2nccc([C@@H](O)CN3CCC(NC(=O)C(=Cc4ccc(Cl)cc4Cl)c4ccc(-c5ccccc5)cc4)CC3)c2c1 [TCMDC-141109],17.05
11,CN1N=C2c3ccccc3CCC2C1c1ccc(C#N)cc1 (stereo not drawn) [TCMDC-123771],-59.69
12,O=C(Nc1ccc(Oc2ccccc2)cc1)N(Cc1ccc(-c2ccc(CN3CCNCC3)cc2)cc1)C1CCN(Cc2ccccc2)CC1 [TCMDC-139653],106.3
13,COc1cccc(CN2CCCN(Cc3cccc(NC(=O)c4cc5ccccc5s4)c3)CC2)c1 [TCMDC-141874],-57.17
14,COc1ccc(-c2cccc(NC(=O)c3ccc(Cl)cc3)c2)cc1CN1CCCC1 [TCMDC-132604],46.68
15,O=[N+]([O-])c1ccc(N2CCCN(C(=S)Nc3ccc(F)cc3Br)CC2)nc1 [TCMDC-124054],81.59
16,CCN1CCN(c2ccc(NC(=O)c3cc4c(C)nn(-c5ccccc5)c4s3)cc2C)CC1 [TCMDC-125105],8.854
17,CC(C)CC(C)NC(=O)C1Cc2c([nH]c3ccc(F)cc23)C2(CCN(Cc3ccccc3)CC2)N1 (stereo not drawn) [TCMDC-141304],-71.76
18,CC(=O)Nc1ncc(C(=O)Nc2cccc(-c3ccc(-c4nc5cc(C(F)(F)F)ccc5[nH]4)s3)c2)s1 [TCMDC-136915],15.71
19,CC(C)c1cccc(C(C)C)c1NC(=O)NNC(=O)c1ccc(CCN2CCC(c3nc(COCC(F)(F)F)c(-c4ccc(F)cc4)o3)CC2)cc1 [TCMDC-131908],-22.37
20,CCCCCCc1c(C)[nH]c2cc(OC)ccc2c1=O [TCMDC-138010],73.98
21,c1cncc(CCNCc2cccc(-c3csc(-c4nc5ccccc5[nH]4)c3)c2)c1 [TCMDC-132878],-19.07
22,FC(F)(F)c1ccc(CNCC2CCN(Cc3ccc4c(c3)OCO4)CC2)cc1 [TCMDC-141674],9.475
23,CC(=O)N(C)c1ccc(C(=O)Nc2cccc(-c3cccc(-c4nc5ccc(C(F)(F)F)cc5[nH]4)c3)c2)cc1 [TCMDC-136849],-19.52
24,Cc1cccc2[nH]cc(C3CCN(CC4CCC(NC(=O)/C=C/c5ccc(Cl)c(Cl)c5)CC4)CC3)c12 (stereo not drawn) [TCMDC-140137],108

row,Structure (SMILES),% Inhibition [%]
1,O=C(c1ccc(Br)o1)N1N=C(c2cccs2)CC1c1ccc(Br)cc1 (stereo not drawn) [TCMDC-125623],10.04
2,CC(Cc1ccc(OCCOc2ccccc2)cc1)NCC(O)c1cccc(Cl)c1 (stereo not drawn) [TCMDC-138939],12.28
3,Cc1cc(OCc2ccccc2)c(OCc2ccccc2)cc1C(O)CN(C)Cc1ccccc1 (stereo not drawn) [TCMDC-131246],18.13
4,O=[N+]([O-])c1ccc2c(c1)c1ccccc1n2Cc1ccccc1O [TCMDC-124344],66.38
5,COc1ccc(NC(=O)[C@H](Cc2ccccc2)Nc2cc(C)nc(NCCOc3ccccc3)n2)cc1 [TCMDC-134757],13.17
6,Cc1nc(-c2nc(N3CCC(O)CC3)ncc2-c2ccsc2)sc1C [TCMDC-133149],35.11
7,Cn1ccnc1Sc1ncccc1[N+](=O)[O-] [TCMDC-123944],5.094
8,CCCc1cc(OC)c(CC2c3cc(O)c(Cl)cc3C(c3ccccc3)CN2C)cc1OC (stereo not drawn) [TCMDC-137432],12.27
9,C=CCn1c(C)cc(C(=O)COc2ccc(S(=O)(=O)N3CCOCC3)cc2[N+](=O)[O-])c1C [TCMDC-124326],33.1
10,FC(F)(F)Oc1ccc(Nc2cc(-c3ccncc3)nc(-c3cccnc3)n2)cc1 [TCMDC-125416],22.38
11,O=C(Nc1cccc(-c2ccc(-c3nc4ccc(F)cc4[nH]3)cc2)c1)c1ccoc1 [TCMDC-136843],-15.37
12,Oc1ccccc1N1CCN(c2ccc(-c3nc4ccccc4[nH]3)cn2)CC1 [TCMDC-124820],-75.14
13,CCNc1cc(C(=O)N[C@@H](Cc2ccccc2)[C@H](O)CNC2C3CC4CC(C3)CC2C4)cc(N2CCCCS2(=O)=O)c1 (stereo partly drawn) [TCMDC-135424],38.6
14,CCc1c[nH]c2c(N3CCCCS3(=O)=O)cc(C(=O)N[C@@H](Cc3ccccc3)[C@H](O)CNCc3cccc(OC)c3)cc12 [TCMDC-134127],-6.303
15,CN(C)CCNC(=O)c1csc(Nc2ccc(Cl)c(Cl)c2)n1 [TCMDC-123722],-60.24
16,CN1CCCN(Cc2cccc(-c3ccc(CNC(=O)c4cccc(Cl)c4)c(F)c3)c2)CC1 [TCMDC-133370],8.787
17,CCc1c(C)nc(-n2nc(C)cc2NC(=O)C2c3ccccc3Oc3ccccc32)[nH]c1=O [TCMDC-124932],-24.15
18,O=[N+]([O-])c1nc(Br)n(Cc2ccc(Cl)cc2)n1 [TCMDC-125048],51.98
19,C#CCNCc1ccc(-c2cccc(-c3nc4c(C)cccc4[nH]3)c2)cc1 [TCMDC-132804],-34.44
20,CC(=O)N1N=C(c2[nH]c3ccc(Br)cc3c2C)OC1c1ccccc1 (stereo not drawn) [TCMDC-124752],9.307
21,CN1CCCN(Cc2ccc(-c3ccc(NS(=O)(=O)c4cccc5cccnc45)cc3)cc2)CC1 [TCMDC-136478],98.81
22,CCCNC(=O)C1Cc2c([nH]c3cc(Br)ccc23)C2(CCN(CCc3ccccc3)CC2)N1 (stereo not drawn) [TCMDC-141260],-73.32
23,O=C(/C=C/c1ccc(Cl)c(Cl)c1)N1CCC(CCN2CCC(c3c[nH]c4ccccc34)CC2)CC1 [TCMDC-139620],8.374
24,O=C(NCCCCN1CCC(c2ccc3c(c2OCC2COCO2)CCCC3)CC1)c1ccc(-c2ccc(C(F)(F)F)cc2)cc1 (stereo not drawn) [TCMDC-138770],14.16

# — PMC4552634, “A New Set of Chemical Starting Points with Plasmodium falciparum Transmission-Blocking Potential for Antimalarial Drug Discovery” (PLoS ONE, 2015)
